From PubChem BioAssay come the findings set out here.

Active and inactive are the calls of the source.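 Rule for the calls, unless noted: active = NADPH fluorescence slope more negative than the mean of all samples by about 3 SD, 99.7% confidence; inactive = the rest.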

Assay [1] in a line: inhibitors of TNFa-induced NFkB p65 translocation, primary screen, imaging, HUVEC, MLSMR starter and 10KST1 sets (AID 438;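 active = inhibition above 20% together with a positive visual image hit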;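 note: compound added about 3h40 before a 20 min TNFalpha stimulation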;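 for inhibition: signal is the nuclear over cytoplasmic p65 intensity ratio per well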). The following applies: HUVEC TNFa-induced p65 nuclear translocation; cell count: measured here: nuclei count (cytotoxicity indicator), at 2.08 µM; inhibition: at 2 µM, stronger effect = higher value, 0% TNFa-plus-vehicle, 100% no-TNFa wells.
Assay [2] is described as follows: reduction of polyQ htt aggregates in cells – imaging, exon1htt(103Q)mCFP cells, high-content imaging, primary screen (AID 483;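 active = visual image review flags a hit and inhibition of aggregation exceeds 20%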;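 note: compound exposure lasted 3 days before fixation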;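 for nuclei count: percent of the per-plate median nuclei count of sample wells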). The following applies: exon1htt(103Q)mCFP cell line, aggregate imaging, at 2 µM; inhibition of aggregation: stronger effect = higher value; nuclei count: measured here: cell count, toxicity.
Assay [3] can be described thus: endothelial E-selectin expression blockers – imaging, HUVEC, immunofluorescence, MLSMR starter and 10KST1 sets, primary screen (AID 487;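 active = visually confirmed hit in the image check and inhibition above 20%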;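 for inhibition: signal is fraction of cell area covered by stained E-selectin grains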;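 for nuclei count: 100% = median nuclei count of all wells on the same plate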). The following applies: HUVEC TNFalpha-induced E-selectin immunofluorescence imaging, at 2 µM; inhibition: stronger effect = higher value; nuclei count: measured here: cell number, toxicity.
The target of assay [4] is Voltage-gated potassium channel subunit beta-2 (Rattus norvegicus) (UniProt P62483). The experiment in a line: inhibitors of rat Kvbeta2 reductase activity – biochemical, NADPH fluorescence, primary screen (AID 622;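 active = fluorescence slope higher than the sample average by over 3 SD, cut at about -0.22 in these data, passing the limit was not always enough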;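 note: slope of raw intensity against log time taken from 70 to 1610 s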). The following applies: recombinant KvBeta, 4-cyanobenzaldehyde reduction, at 10 µM, stronger effect = higher value.
The target is the same in assay [5]. The experiment in a line: enhancers of rat Kvbeta2 NADPH turnover – biochemical, NADPH fluorescence, primary screen (AID 623).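 Note: fluorescence intensity change per second fitted from 20 to 320 s.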 The following applies: Recombinant KvBeta, NADPH fluorescence decrease slope, 10 min; at 10 µM; stronger effect = lower value.
For assay [6], the target named is Alpha-2C adrenergic receptor (Homo sapiens) (UniProt P18825). Description: compounds altering alpha2C-coupled GIRK flux – cell-based, HEK293 alpha2C/GIRK1/2, thallium flux, primary screen (AID 624;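 active = fluorescence slope after compound addition differing from the mean of all screened samples at 99.7% confidence, in either direction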;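 note: slope of fluorescence ratio to pre-addition baseline per second over 15 to 24 s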). The following applies: thallium flux BTC fluorescence, at 10 µM, actives lie on both sides.
A short description of assay [7]: blockers of RIG-like receptor reporter activation – cell-based, Sendai virus stimulus, luciferase, 10K MLSCN set, TLR/RLR signaling modifier project, primary screen (AID 602276;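 active = inhibition at or above 50% at 10 µM; inactive = inhibition below 50%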;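 note: firefly luciferase from ISG56 promoter only with Renilla not read in this screen; 0% = Sendai virus plus DMSO and 100% = medium plus DMSO without virus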). The following applies: HEK293 RL24 IRF3 luciferase reporter, at 10 µM, stronger effect = higher value.
Assay [8] can be described thus: TLR3 IRF3 reporter activation blockers – cell-based, poly I:C stimulus, luciferase, 10K MLSCN set, primary screen (AID 602277;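 active = inhibition of the reporter signal at or above 50%; inactive = inhibition below 50%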). The conditions noted are these: HEK293-TLR3 RL24 IRF3 luciferase reporter, at 10 µM, stronger effect = higher value.

Chain of Alpha-2C adrenergic receptor (Homo sapiens) (P18825 whole entry, looked up): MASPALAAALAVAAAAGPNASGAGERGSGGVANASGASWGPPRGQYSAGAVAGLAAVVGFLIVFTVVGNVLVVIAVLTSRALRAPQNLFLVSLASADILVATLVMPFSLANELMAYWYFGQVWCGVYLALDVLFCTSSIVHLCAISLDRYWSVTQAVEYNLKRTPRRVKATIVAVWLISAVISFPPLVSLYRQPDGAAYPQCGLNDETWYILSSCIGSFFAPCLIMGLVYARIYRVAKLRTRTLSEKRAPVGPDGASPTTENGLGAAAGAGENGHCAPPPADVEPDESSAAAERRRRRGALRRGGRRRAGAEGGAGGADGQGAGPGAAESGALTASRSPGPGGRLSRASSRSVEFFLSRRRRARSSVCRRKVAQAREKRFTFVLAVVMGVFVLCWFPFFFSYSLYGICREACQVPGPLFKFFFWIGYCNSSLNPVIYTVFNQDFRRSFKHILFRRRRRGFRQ
Chain of Voltage-gated potassium channel subunit beta-2 (Rattus norvegicus) (P62483 whole entry, looked up): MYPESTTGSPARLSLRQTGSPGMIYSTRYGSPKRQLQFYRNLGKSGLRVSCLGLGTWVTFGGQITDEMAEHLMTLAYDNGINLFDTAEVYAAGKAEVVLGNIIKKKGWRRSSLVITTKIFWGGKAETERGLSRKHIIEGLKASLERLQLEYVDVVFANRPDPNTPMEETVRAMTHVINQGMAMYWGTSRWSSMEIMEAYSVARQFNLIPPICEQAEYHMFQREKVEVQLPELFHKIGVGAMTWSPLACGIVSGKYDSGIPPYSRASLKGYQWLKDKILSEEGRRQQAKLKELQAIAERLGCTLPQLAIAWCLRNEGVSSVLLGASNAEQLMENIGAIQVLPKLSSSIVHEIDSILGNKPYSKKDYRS

For `C=CCn1c(-c2ccccc2)c[nH]c1=S`, the cell count in assay [1] came out at 544. Besides, the inhibition in assay [1] is -9.5% (inactive); in assay [3] it was 8.5% (inactive); in assay [7] it was -33.4% (inactive); in assay [8], -112% (inactive). Further, in assay [2], the inhibition of aggregation is -9.3% (inactive). For the same molecule, the nuclei count in assay [2] stood at 112%; in assay [3], 101%. In addition, in assay [4], the fluorescence slope is -0.61 (inactive). In addition, in assay [5], the NADPH fluorescence slope was -4.2e-05 (inactive). Moreover, the slope in assay [6] was 0.00665 (inactive).
On to `CC(C)NC(=O)c1ccc2c(c1)nnn2C`, for which the cell count in assay [1] worked out at 836. Moreover, the inhibition was 8.2% (inactive) in assay [1], -59.5% (inactive) in assay [3], -4.12% (inactive) in assay [7] and 11.6% (inactive) in assay [8]. For the same molecule, in assay [2], the inhibition of aggregation was 4.8% (inactive). Moreover, the nuclei count in assay [2] was found to be 104%; in assay [3], 116%. In assay [4], the fluorescence slope was -0.471 (inactive). In assay [5], the NADPH fluorescence slope was 2.3e-05 (inactive). Also, the slope in assay [6] is 0.0055 (inactive).
In the case of `O=C(Nc1ccc(Cl)c(C(F)(F)F)c1)N1CCCC(O)C1` (centres undefined), the cell count in assay [1] turned out to be 356. Also, the inhibition in assay [1] was 4.5% (inactive); in assay [3], -50.8% (inactive); in assay [7] it was 1.7% (inactive); in assay [8] it was -22.3% (inactive). Also, the inhibition of aggregation in assay [2] is -4.8% (inactive). In addition, the values for the nuclei count in assay [2] and in assay [3] were 106% and 107%, respectively. In addition, in assay [4], the fluorescence slope was -0.453 (inactive). The NADPH fluorescence slope in assay [5] was 2.2e-05 (inactive). Further, the slope in assay [6] is 0.00599 (inactive).
`CCN(CC)C(=O)COC(=O)c1ccc(O)cc1`: the cell count in assay [1] was determined as 440. For the same molecule, the inhibition in assay [1] is 7.7% (inactive); in assay [3], -5.4% (inactive); in assay [7], -1.76% (inactive); in assay [8], -1.25% (inactive). In assay [2], the inhibition of aggregation was 9.9% (inactive). For the same molecule, the nuclei count in assay [2] worked out at 83.5%; in assay [3], 99.1%. Also, in assay [4], the fluorescence slope is -0.512 (inactive). In addition, in assay [5], the NADPH fluorescence slope is 2.3e-05 (inactive). The slope in assay [6] was 0.00516 (inactive).
`O=C(NCC1CCCO1)C1c2ccccc2C(=O)N1C1CCCCCC1` (centres undefined): the cell count in assay [1] worked out at 445. Further, the inhibition in assay [1] is -9.2% (inactive); in assay [3], -38.3% (inactive); in assay [7], 11.3% (inactive); in assay [8], 15.1% (inactive). The inhibition of aggregation in assay [2] is -4.3% (inactive). The nuclei count was 101% in assay [2] and 109% in assay [3]. Further, the fluorescence slope in assay [4] was -0.621 (inactive). Besides, in assay [5], the NADPH fluorescence slope is 2.7e-06 (inactive). Besides, the slope in assay [6] is 0.00613 (inactive).
As for `CCOc1cc(C2CC(=O)N3CN(C4CCCCC4)CSC3=C2C#N)ccc1O` (centres undefined), the cell count in assay [1] was 818. Besides, the inhibition in assay [1] was 2.3% (inactive); in assay [3], -31.4% (inactive); in assay [7], 11.2% (inactive); in assay [8], 19.8% (inactive). In addition, in assay [2], the inhibition of aggregation was -24.4% (inactive). For the same molecule, the nuclei count in assay [2] was determined as 114%; in assay [3], 110%. In addition, the fluorescence slope in assay [4] is -0.607 (inactive). For the same molecule, the NADPH fluorescence slope in assay [5] was 1.8e-05 (inactive). Further, the slope in assay [6] was 0.00576 (inactive).
As to `CCOc1ccc(N2CC(C(=O)Nc3ccccc3OC)CC2=O)cc1` (centres undefined), in assay [1], the cell count is 663. Also, the inhibition in assay [1] is -3.4% (inactive); in assay [3], -21.8% (inactive); in assay [7] it was 5.76% (inactive); in assay [8], -2.71% (inactive). In assay [2], the inhibition of aggregation is -8.5% (inactive). Besides, the values for the nuclei count in assay [2] and in assay [3] were 89% and 126%, respectively. Further, the fluorescence slope in assay [4] was -0.404 (inactive). Besides, the NADPH fluorescence slope in assay [5] was 2.8e-05 (inactive). In addition, the slope in assay [6] is 0.00536 (inactive).
Take `CC1CCCN(C(=O)CN2C(=O)c3ccccc3C2=O)C1` (centres undefined): the cell count in assay [1] turned out to be 432. Also, the inhibition in assay [1] is 4.9% (inactive); in assay [3] it was -27.3% (inactive); in assay [7] it was 14.5% (inactive); in assay [8], 20.6% (inactive). For the same molecule, the inhibition of aggregation in assay [2] was 15.5% (inactive). Further, the nuclei count is 136% in assay [2] and 102% in assay [3]. The fluorescence slope in assay [4] is -0.272 (inactive). The NADPH fluorescence slope in assay [5] was -3.7e-05 (inactive). Besides, the slope in assay [6] is 0.00658 (inactive).
On to `Cc1ccc(CNC(=O)COC(=O)c2c(C)noc2C)cc1`, for which, in assay [1], the cell count is 581. Besides, the inhibition in assay [1] was 6.9% (inactive); in assay [3], 46% (inactive); in assay [7], -1.51% (inactive); in assay [8], 16.4% (inactive). For the same molecule, the inhibition of aggregation in assay [2] was 23.2% (inactive). Moreover, the values for the nuclei count in assay [2] and in assay [3] were 89.7% and 57.1%, respectively. In assay [4], the fluorescence slope was -0.449 (inactive). Moreover, in assay [5], the NADPH fluorescence slope is -4.4e-05 (inactive). The slope in assay [6] was 0.00349 (inactive).
For `FC(F)Oc1ccc(-c2csc(Cc3nnc4n3CCCCC4)n2)cc1`, the cell count in assay [1] was 578. Moreover, the inhibition is -3.5% (inactive) in assay [1], 84.7% (active) in assay [3], -0.365% (inactive) in assay [7] and -11.8% (inactive) in assay [8]. Further, in assay [2], the inhibition of aggregation is -9% (inactive). Also, the nuclei count in assay [2] is 113%; in assay [3], 83.2%. The fluorescence slope in assay [4] is -0.535 (inactive). Besides, in assay [5], the NADPH fluorescence slope was 7.5e-06 (inactive). The slope in assay [6] was 0.00442 (inactive).
With `C/C(Cl)=C/Cn1c(SCc2ccc(Cl)cc2)nc2c1c(=O)[nH]c(=O)n2C`, the cell count in assay [1] amounted to 551. Moreover, the inhibition was -9.4% (inactive) in assay [1], 15% (inactive) in assay [3], 4.08% (inactive) in assay [7] and 12% (inactive) in assay [8]. Besides, the inhibition of aggregation in assay [2] is 10.9% (inactive). Moreover, the nuclei count in assay [2] turned out to be 108%; in assay [3], 96.1%. The fluorescence slope in assay [4] is -0.513 (inactive). Besides, in assay [5], the NADPH fluorescence slope was -2.3e-05 (inactive). Moreover, in assay [6], the slope is 0.00751 (inactive).
Regarding `CCOc1ccc(OCCCCN(C)C)cc1`, in assay [1], the cell count worked out at 386. For the same molecule, the inhibition is 1.8% (inactive) in assay [1], -111% (inactive) in assay [3], 8.3% (inactive) in assay [7] and 27.7% (inactive) in assay [8]. In addition, the inhibition of aggregation in assay [2] is 5.3% (inactive). Moreover, the results for the nuclei count in assay [2] and in assay [3] were 110% and 104%, respectively. For the same molecule, the fluorescence slope in assay [4] was -0.299 (inactive). Further, the NADPH fluorescence slope in assay [5] is -6.7e-06 (inactive). Moreover, in assay [6], the slope is 0.00564 (inactive).
Turning to `O=C(COC(=O)C12CC3CC(CC(O)(C3)C1)C2)N1CCN(S(=O)(=O)c2ccc(Cl)cc2)CC1`, the cell count in assay [1] was found to be 371. For the same molecule, the inhibition in assay [1] is 4.7% (inactive); in assay [3], -72.7% (inactive); in assay [7], 8.77% (inactive); in assay [8] it was 18% (inactive). In addition, in assay [2], the inhibition of aggregation was 0.7% (inactive). Moreover, the nuclei count in assay [2] is 95.7%; in assay [3], 97.2%. Also, the fluorescence slope in assay [4] is -0.33 (inactive). In addition, the NADPH fluorescence slope in assay [5] is -1.9e-05 (inactive). Besides, the slope in assay [6] was 0.00661 (inactive).
Take `COc1ccc(N(C)C(=O)CCS(=O)(=O)c2cccc3nonc23)c(OC)c1`: the cell count in assay [1] came out at 557. Also, the inhibition was -1.4% (inactive) in assay [1], -18.3% (inactive) in assay [3], 4.07% (inactive) in assay [7] and 16.9% (inactive) in assay [8]. Also, in assay [2], the inhibition of aggregation was -17.3% (inactive). Moreover, the nuclei count in assay [2] came out at 121%; in assay [3], 125%. Moreover, the fluorescence slope in assay [4] was -0.488 (inactive). Moreover, the NADPH fluorescence slope in assay [5] is -0.000205 (inactive). Further, in assay [6], the slope was 0.00467 (inactive).
